Screen size: about 16,000 compounds; about 70 (0.4%) were called active. Cut-off read from the data, not from the text of the source: active = inhibition above about 75%; inactive = the rest. What follows is part of a selection rich in actives, with near analogues and random picks from the rest.

The nature of the experiment: quenches luminol chemiluminescence in Nox1 counter-screen (AID 1823). To be noted: HRP/luminol/H2O2 chemiluminescence counterscreen; at 6.7 µM; stronger effect = higher value. In general terms: Counterscreens check selectivity or assay interference.
In general, inhibition refers to the change of the read-out against control, counted positive when it falls. With `Cn1c(=O)c(C#N)cn(-c2ccccc2)c1=O`, the inhibition is -4.85% (inactive). Under `Cc1nc(C(F)(F)F)ccc1NC(=O)/C=C\C(=O)O` stands 1.91% (inactive); under `N/C(=N\OC(=O)c1cccc(Cl)c1)c1ccc2nonc2c1`, -0.67% (inactive); under `CCOC(=O)c1c(NC(=S)Nc2ccccc2)sc2c1CCN(C)C2`, 0.9% (inactive). Under `CN(C(=O)Nc1ccc(Cl)cc1)n1cnc2ccccc2c1=O` stands -2.37% (inactive). Regarding `Cc1cc(C)nc(N/C=C(\C#N)S(=O)(=O)c2ccc(Cl)cc2)n1`, the inhibition is 2.84% (inactive).

Take `Cc1ccc(Oc2c(C)[nH]c(=S)[nH]c2=O)cc1`: the inhibition is -0.85% (inactive). Regarding `CN(Cc1nnc(-c2ccc3ccccc3c2)o1)c1nnc(C(F)(F)F)s1`, the inhibition was -4.66% (inactive).

Turning to `CC(=O)NC(Cc1c[nH]c2ccccc12)C(=O)O` (stereo not given), the inhibition is -1.35% (inactive). Under `CCc1cnc(NS(=O)(=O)c2cc(Cl)sc2Cl)nc1-c1c(F)cccc1F` stands -0.98% (inactive). Regarding `CC(C)N(C(=O)c1ccc(-c2ccccc2F)cc1)C(C)C`, the inhibition is -5.07% (inactive). In the case of `O=C1c2ccccc2C(=O)N1CCCN1CCN(Cc2c(F)cccc2Cl)CC1`, the inhibition was -3.51% (inactive). `O=C1Nc2ccccc2C12NNC(=S)NN2`: the inhibition was 7.82% (inactive).

On to `O=C(Nc1ccc(Cl)cc1)c1csc(COc2ccc3nonc3c2)n1`, for which the inhibition was 3.82% (inactive). For `N#CCCSc1sc(=S)sc1SCCC#N`, the inhibition was 3.43% (inactive). As for `CN(C)/C=C1/C(=O)NN=C1CSc1ccc(Cl)cc1`, the inhibition is -3.51% (inactive). The figure for `O=C(NCc1cccnc1)c1cnc2ccccc2n1` is -0.07% (inactive); for `CC(=O)Nc1ccc(S(=O)(=O)NNc2c(Cl)cncc2Cl)cc1Cl` it is 10.2% (inactive). Take `O=[N+]([O-])c1cc(C(F)(F)F)ccc1OCCO`: the inhibition is -3.63% (inactive). For the compound `O=C(c1ccc(Oc2ccc(Cl)cc2)c([N+](=O)[O-])c1)N1CCCC1`, the inhibition is 2.31% (inactive). Under `CC(C)(C)NC(=O)N/N=C/c1[nH]ncc1Br` stands -2.94% (inactive).

As for `CC(=O)Nc1ccc(NC(=O)c2cc(C)ccc2[N+](=O)[O-])c(C)c1`, the inhibition was 0.85% (inactive). For `O=C(c1ccc(F)cc1)C1CCN(Cc2cn[nH]c2-c2ccccc2)CC1`, the inhibition was 0.3% (inactive).

`O=C(CCSc1nc2ccccc2o1)N1CCc2cc([N+](=O)[O-])ccc21`: the inhibition was -3.32% (inactive). For the compound `O=C(CSc1nc2ccccc2o1)N1CCC(n2cccc2)CC1`, the inhibition is 10% (inactive). Turning to `N#C/C(=C\c1ccsc1Sc1ccc(Cl)cc1)S(=O)(=O)c1ccc(Cl)cc1`, the inhibition is 2.56% (inactive). `COc1cc(OC)nc(S(C)(=O)=O)n1`: the inhibition is -4.97% (inactive). As to `CC(C)(C)C(=O)NNC(=O)c1ccc(Oc2ccc(C3SCCS3)cc2)o1`, the inhibition is -19.4% (inactive). As for `CC(=O)c1cc([N+](=O)[O-])c(NC2CCCCC2)s1`, the inhibition was 3.91% (inactive). Under `CCOC(=O)C1=C(C)NC(C)=C(C(=O)OCC)C1c1ccccn1` stands 0.07% (inactive). Turning to `C/C(=N\NC(N)=S)c1ccncc1`, the inhibition is 15% (inactive). Turning to `CC(C)n1c(SCC(=O)c2cccc([N+](=O)[O-])c2)nc2cc(C(F)(F)F)ccc21`, the inhibition was 2.2% (inactive). Take `O=C(Nc1ccccc1N1CCOCC1)C1CCN(c2nccc(C(F)(F)F)n2)CC1`: the inhibition is -1.03% (inactive).

On to `Cc1cc(C2=CSC3=NCCN23)ccc1Cl`, for which the inhibition was 36.3% (inactive). Consider `Cc1nn(C)c(C)c1Sc1nccc(-c2cccnc2)n1`, for which the inhibition was -8.26% (inactive).

Take `COc1cccc(NC(=S)NNC(=S)NC2CC3CCC2C3)c1` (stereo not given): the inhibition was 5.57% (inactive). Regarding `CCCCN1Cc2c(nc3cc(-c4ccccc4)[nH]n3c2=O)C1=O`, the inhibition was 5.15% (inactive). In the case of `O=S(=O)(c1ccccc1)c1cc(C(F)(F)F)cc(C(F)(F)F)c1`, the inhibition was -1.49% (inactive). As to `O=C(NCc1csc(-c2cccs2)n1)Nc1ccccc1-c1ccccc1`, the inhibition is 0.51% (inactive). For `c1ccc2c(c1)NC(C1Nc3ccccc3O1)O2` (stereo not given), the inhibition is 8.91% (inactive). As to `O=S(=O)(Oc1cccc(C(F)(F)F)c1)c1cc(S(=O)(=O)c2ccccc2)cs1`, the inhibition is 3.95% (inactive). The figure for `CNC(=O)NNC(=O)Cn1nnc(N2CCCCC2)n1` is 14.1% (inactive); for `COc1ccc(Cc2nc(C(C)(C)C)cs2)cc1` it is -2.22% (inactive); for `NS(=O)(=O)c1cccc(NC(=O)c2ccccc2)c1` it is -5.88% (inactive). Under `CC(C)S(=O)(=O)/C(C#N)=C/c1ccccc1OC(F)(F)F` stands -0.54% (inactive); under `Cn1cc(Cl)c(/C=C(\C#N)C(N)=O)n1`, -6.34% (inactive).

As for `NC(=O)c1sccc1Br`, the inhibition was -1.3% (inactive).

As to `COC(=O)c1cnc(N2CCCN(C(=O)C3COc4ccccc4O3)CC2)nc1C(F)(F)F` (stereo not given), the inhibition was 1.21% (inactive). As to `Cn1cc(C(=O)c2ccc(Cl)cc2)cc1/C=C(\C#N)S(=O)(=O)c1ccc(C(F)(F)F)cn1`, the inhibition was 2.9% (inactive). For `Cc1ccc(SCC(=O)Nc2ccc(F)cc2F)cc1`, the inhibition is -8.4% (inactive).

Regarding `CC(=O)NC12CC3(C)CC(C)(CC(C)(C3)C1)C2`, the inhibition is 2.16% (inactive).

For `CS(=O)(=O)c1ccc(C(=O)Nc2cccc(Cl)c2)cc1`, the inhibition was 2.61% (inactive). For the compound `CCc1cccc(C)c1N(C(C)=O)C1=NCCC(=O)S1`, the inhibition was -4.86% (inactive). Turning to `O=C(O)CC(CC(=O)Oc1ccccc1N1CCCCC1)c1ccccc1` (stereo not given), the inhibition is -1.25% (inactive). Turning to `Cn1cc(Br)c(-c2cccc(NC(=O)c3ccccc3Cl)c2)n1`, the inhibition is -4.85% (inactive). Under `CC(C)[C@H]1COC(c2cccc(C3=N[C@@H](C(C)C)CO3)n2)=N1` stands -2.9% (inactive); under `Cc1[nH]c2ccccc2c1Sc1ccc(Cl)cc1`, -11.5% (inactive); under `CCOC(=O)C(O)(NC(=O)Nc1ccccc1)C(F)(F)F` (stereo not given), -5.95% (inactive). On to `Cc1oc(-c2ccc(Cl)cc2)cc1C(=O)N1CCOCC1`, for which the inhibition was -4.96% (inactive). Under `FC(F)(F)c1cccc(-n2c(-c3ccncc3)n[nH]c2=S)c1` stands 97.8% (active); under `N#C/C=C/c1ccc(C(F)(F)F)cc1[N+](=O)[O-]`, 1.6% (inactive); under `CCOC(=O)NC(=O)/C(=C/NC(C)C)C(=O)OCC`, 2.4% (inactive). In the case of `Cn1cccc1-c1n[nH]c(=S)n1-c1ccc(Cl)cc1Cl`, the inhibition was 2.46% (inactive). For the compound `NNC(=O)c1cc(OCC(F)(F)F)nc(OCC(F)(F)F)c1`, the inhibition is 9.46% (inactive). Consider `O=C(Nc1ccccc1-c1ccccc1)c1cccs1`, for which the inhibition was 0.86% (inactive).

(Values after PubChem BioAssay AID1823 (The Scripps Research Institute Molecular Screening Center, 2009).)
